# Hits are enriched below; roughly 3.6% of the tested compounds scored in any of these assays.
# mHTT-CaM PPI inh: disrupts binding of mutant huntingtin to calmodulin | inhibition, % at 15 µM | P42858 | AID 1671202 | AlphaScreen His-mHTT/GST-CaM binding, luminescence | 190,000 tested, 3.6% active
# Target sequence (P42858 whole entry, looked up, change not shown): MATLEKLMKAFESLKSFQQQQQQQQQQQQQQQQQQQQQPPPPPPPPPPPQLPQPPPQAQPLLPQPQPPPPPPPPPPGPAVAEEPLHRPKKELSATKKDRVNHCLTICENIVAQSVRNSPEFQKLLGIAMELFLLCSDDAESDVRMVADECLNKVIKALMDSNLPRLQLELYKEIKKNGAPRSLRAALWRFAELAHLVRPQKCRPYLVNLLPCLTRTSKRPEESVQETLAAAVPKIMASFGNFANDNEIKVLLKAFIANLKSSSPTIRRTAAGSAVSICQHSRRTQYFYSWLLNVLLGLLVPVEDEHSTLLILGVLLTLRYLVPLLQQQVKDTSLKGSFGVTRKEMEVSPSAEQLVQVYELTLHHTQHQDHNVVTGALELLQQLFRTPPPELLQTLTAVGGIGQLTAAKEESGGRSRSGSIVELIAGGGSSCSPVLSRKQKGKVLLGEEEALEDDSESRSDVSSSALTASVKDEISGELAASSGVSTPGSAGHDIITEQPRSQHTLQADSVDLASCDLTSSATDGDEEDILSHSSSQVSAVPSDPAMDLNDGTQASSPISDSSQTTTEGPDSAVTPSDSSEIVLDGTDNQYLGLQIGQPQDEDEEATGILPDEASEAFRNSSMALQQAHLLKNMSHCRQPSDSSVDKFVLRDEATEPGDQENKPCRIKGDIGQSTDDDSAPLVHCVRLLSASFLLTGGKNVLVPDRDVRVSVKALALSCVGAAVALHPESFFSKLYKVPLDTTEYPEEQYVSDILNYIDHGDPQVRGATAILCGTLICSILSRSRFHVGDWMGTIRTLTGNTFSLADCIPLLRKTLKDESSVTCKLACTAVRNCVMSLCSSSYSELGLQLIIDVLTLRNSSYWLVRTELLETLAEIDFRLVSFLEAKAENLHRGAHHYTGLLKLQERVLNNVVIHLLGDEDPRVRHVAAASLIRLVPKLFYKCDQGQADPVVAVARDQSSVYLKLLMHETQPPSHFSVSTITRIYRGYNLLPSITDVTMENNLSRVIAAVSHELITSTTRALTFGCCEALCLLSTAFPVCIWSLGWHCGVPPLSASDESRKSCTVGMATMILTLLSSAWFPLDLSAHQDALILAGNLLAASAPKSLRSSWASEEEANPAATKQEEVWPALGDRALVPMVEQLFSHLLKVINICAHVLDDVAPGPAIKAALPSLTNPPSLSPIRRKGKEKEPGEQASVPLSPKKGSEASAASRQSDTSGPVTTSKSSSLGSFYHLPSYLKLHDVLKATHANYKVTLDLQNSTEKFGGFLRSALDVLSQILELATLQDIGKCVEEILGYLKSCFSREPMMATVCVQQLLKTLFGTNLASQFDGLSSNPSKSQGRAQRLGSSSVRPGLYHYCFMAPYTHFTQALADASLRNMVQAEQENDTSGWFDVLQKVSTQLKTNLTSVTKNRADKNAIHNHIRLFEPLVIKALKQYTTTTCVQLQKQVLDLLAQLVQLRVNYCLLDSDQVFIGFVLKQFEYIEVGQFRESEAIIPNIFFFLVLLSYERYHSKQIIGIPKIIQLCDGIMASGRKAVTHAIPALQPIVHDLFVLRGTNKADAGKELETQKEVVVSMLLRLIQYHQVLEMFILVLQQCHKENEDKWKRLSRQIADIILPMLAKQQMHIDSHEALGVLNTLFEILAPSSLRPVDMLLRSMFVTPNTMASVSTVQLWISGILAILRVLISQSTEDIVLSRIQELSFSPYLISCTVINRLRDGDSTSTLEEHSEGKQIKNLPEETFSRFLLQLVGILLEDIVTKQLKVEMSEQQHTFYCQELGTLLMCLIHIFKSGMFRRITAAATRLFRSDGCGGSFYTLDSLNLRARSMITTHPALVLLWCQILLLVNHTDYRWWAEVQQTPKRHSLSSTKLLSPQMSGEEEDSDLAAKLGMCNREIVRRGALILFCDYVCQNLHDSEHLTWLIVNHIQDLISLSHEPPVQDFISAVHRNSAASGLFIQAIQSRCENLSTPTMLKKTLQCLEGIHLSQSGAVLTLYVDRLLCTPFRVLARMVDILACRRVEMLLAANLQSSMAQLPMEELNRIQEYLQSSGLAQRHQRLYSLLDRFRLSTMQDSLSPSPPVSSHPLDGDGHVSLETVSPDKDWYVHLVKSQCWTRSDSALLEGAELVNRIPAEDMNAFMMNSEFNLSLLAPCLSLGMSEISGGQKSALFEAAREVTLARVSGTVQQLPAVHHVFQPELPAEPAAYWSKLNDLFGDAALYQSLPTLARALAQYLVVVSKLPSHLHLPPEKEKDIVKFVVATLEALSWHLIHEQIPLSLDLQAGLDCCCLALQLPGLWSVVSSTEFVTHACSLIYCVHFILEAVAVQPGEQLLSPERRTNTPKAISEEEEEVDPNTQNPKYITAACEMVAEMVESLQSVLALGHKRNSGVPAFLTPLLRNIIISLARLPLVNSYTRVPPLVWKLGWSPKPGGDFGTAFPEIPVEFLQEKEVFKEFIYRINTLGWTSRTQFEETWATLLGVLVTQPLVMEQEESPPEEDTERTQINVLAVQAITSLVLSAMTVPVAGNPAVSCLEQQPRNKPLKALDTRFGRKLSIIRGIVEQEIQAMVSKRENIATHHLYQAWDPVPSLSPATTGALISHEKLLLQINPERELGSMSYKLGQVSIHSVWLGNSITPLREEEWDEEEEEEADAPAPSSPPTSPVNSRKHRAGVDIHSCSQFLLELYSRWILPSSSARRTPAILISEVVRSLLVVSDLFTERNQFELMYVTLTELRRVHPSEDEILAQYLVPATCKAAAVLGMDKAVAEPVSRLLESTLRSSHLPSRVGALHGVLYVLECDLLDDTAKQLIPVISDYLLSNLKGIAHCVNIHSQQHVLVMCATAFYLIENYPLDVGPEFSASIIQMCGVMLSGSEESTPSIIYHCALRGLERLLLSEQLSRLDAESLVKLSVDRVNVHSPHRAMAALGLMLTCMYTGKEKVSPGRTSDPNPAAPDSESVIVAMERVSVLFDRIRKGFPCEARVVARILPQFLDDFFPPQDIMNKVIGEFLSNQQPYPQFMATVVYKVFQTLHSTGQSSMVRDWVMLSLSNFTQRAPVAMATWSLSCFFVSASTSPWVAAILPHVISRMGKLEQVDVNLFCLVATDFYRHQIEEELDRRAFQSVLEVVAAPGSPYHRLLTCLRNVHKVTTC
# Pf apPOL inh: Pf-apPOL DNA polymerase inhibition | Recombinant Pf-apPOL, molecular beacon fluorescence, 1.5 h | AID 1794808 | inhibition, % at 10 µM | 210,000 tested, 0.25% active
# A number is an active result; 0 = inactive; - = no result shown. Cut-off read from the data, not from the text of the source: active = inhibition above about 50%; inactive = the rest.
SMILES,mHTT-CaM PPI inh,Pf apPOL inh
Cc1ccc(Nc2cc(-n3ccnc3)ncn2)cc1C,0,0
CCOc1cc(/C=C2\C(=O)Nc3ccc(Br)cc32)cc(Cl)c1O,100.0,0
CCOc1ccc(C(=O)Nc2c(C)cccc2CC)cc1[N+](=O)[O-],0,0
O=C(Cn1cnc([N+](=O)[O-])n1)NC12CC3CC(CC(C3)C1)C2,0,0
Cc1nc(-n2cccc2)sc1C(=O)NCCOc1cccc2cccnc12,0,0
Cn1cc(CC(=O)NCc2cccc(F)c2)c2cccnc21,0,0
COc1ccccc1[C@H]1C(c2ccccc2)=NN(c2ccccc2)[C@@H]1CO,0,0
O=C(CSc1ccc(F)cc1)Nc1cc(-c2ccco2)nn1CCO,69,0
O=C(CN1CCN(c2ccc(Cl)cc2)C1=O)NCCOc1ccc(F)cc1,0,0
NC(=O)CSc1cccc2cccnc12,82.8,0
COc1cc(C2C(C#N)=C(N)N(c3ncn[nH]3)C3=C2C(=O)CC(C)(C)C3)cc(OC)c1OC (configuration not stated),0,0
COc1ccc(NC(=O)N2CCCC2c2ccccc2Cl)c(OC)c1 (configuration not stated),0,0
COC(CNC1CCCc2c1[nH]c1ccc(C)cc21)OC (configuration not stated),0,0
COc1cc(SC)ccc1C(=O)N1CCN(Cc2ccc3c(c2)OCO3)CC1,0,0
Cc1ccc(Cn2nc(C)c(NC(=O)c3noc4c3CCCCC4)c2C)cc1,0,0
COc1cc2cc(C3CC(c4ccccc4)=NN3C(=O)CCC(=O)O)c(Cl)nc2cc1OC (configuration not stated),0,0
Clc1cc(Cl)cc(Nc2nc(-c3ccccc3)cs2)c1,96,0
CCN1c2cc(C)ccc2-n2cccc2C12CCN(C(=O)Nc1ccccc1C)CC2,0,0
COc1ccc(C(=O)Nc2nnc(C3CC(=O)N(c4ccc(Cl)cc4)C3)o2)cc1OC (configuration not stated),76,0
N#C/C(=C\c1ccc2c(c1)OCO2)c1[nH]nc(N)c1C#N,0,0
Cc1onc(-c2c(Cl)cccc2Cl)c1C(=O)Nc1ccc(F)c([N+](=O)[O-])c1,63,0
O=C1C2CCCN2C(c2ccccc2F)N1c1cccc(Cl)c1 (configuration not stated),0,0
Cc1ccc(Nc2c(-c3nc(C)no3)cnc3nc(C)ccc23)c(C)c1,0,0
CCOc1ccc2nc(SCC(=O)Nc3nccs3)[nH]c2c1,0,0
CCCC(=O)N1CCc2c(c(-c3nc(-c4ccccc4F)no3)nn2C)C1,0,0
SMILES,mHTT-CaM PPI inh,Pf apPOL inh
COc1ccc(C2CC(=O)C3=C(C2)Nc2ccccc2NC3c2cccc(C(F)(F)F)c2)cc1 (configuration not stated),0,0
CCOC(=O)CC[C@@H]1CC[C@]2(CCCN(C(=O)c3cccnc3)C2)O1,0,0
Cc1ccc(C)c(C2=NN(C(=O)CN3CCOCC3)C(c3ccccc3F)C2)c1 (configuration not stated),62,0
CCN(Cc1cc(-c2ccc(C)cc2C)on1)C(=O)c1ccc(C)cc1,0,0
COc1cc(OC)cc(C(=O)N2CCC3(CC2)NC(=O)c2ccccc2N3C)c1,0,0
O=C1OC(c2cccc(F)c2)=N/C1=C\c1cccs1,0,0
CC(C)CC(C(=O)N1CCOCC1)N1C(=O)C2C3c4ccccc4C(c4ccccc43)C2C1=O (configuration not stated),55,0
COc1ccc(CC(=O)N2CC3CC(NC(=O)c4ccccc4)C2C3)c(Cl)c1 (configuration not stated),0,0
COc1cccc(CC(=O)N2CCC3(CC2)NC(=O)c2cccc(Cl)c2N3)c1,0,0
O=C(CCn1ccc(=O)[nH]c1=O)Nc1cccc(-c2csc(-c3ccccc3)n2)c1,0,0
CC(C)(C)n1nc2c(c1NC(=O)C(=O)NCc1c(F)cccc1F)CSC2,60,0
Cc1cccc(C(=O)N2CCCC(COc3ccc(C(=O)N4CCCCC4)cc3)C2)c1 (configuration not stated),0,0
CC1=C(C#N)C(=O)N(CC(C)O)C(=O)/C1=C\c1ccc(-c2cccc(Cl)c2C)o1 (configuration not stated),75,0
COc1cc(/C=C2\C(=O)ON=C2C)ccc1OCc1ccc(F)cc1,99.0,0
CC1(C)OC(c2ccc(Cl)cc2Cl)Nc2ccccc21 (configuration not stated),0,0
Cc1cc(/C=C2\NC(=O)NC2=O)c(C)n1-c1ccc(Cl)c(Cl)c1,100,0
Cc1ccc2[nH]c3c(c2c1)CCCC3NCc1ccc(Cl)cc1 (configuration not stated),72.9,0
O=C(Cn1[nH]c2c(cnc3ccc(F)cc32)c1=O)Nc1ccc(F)cc1,0,0
COc1cccc(C2CC(c3ccc(Cl)cc3)=NC3(CCN(C(C)=O)CC3)N2)c1O (configuration not stated),58.4,0
CC(C)CC1C(=O)N(Cc2cn(CC3CCCCC3)nn2)CCS(=O)(=O)N1Cc1ccc(-c2ccncc2)cc1 (configuration not stated),65,0
Cc1cc(F)ccc1NC(=O)Cc1nc(-c2ccccn2)n[nH]1,99,0
O=C1C(Nc2cccc(I)c2)=C(N2CCCC2)C(=O)c2ccccc21,99,0
COc1cccc(C2=NN(C(=O)CN3CCOCC3)C(c3ccccc3C)C2)c1 (configuration not stated),0,0
O=C(Cc1ccccc1)NCCS(=O)(=O)O,0,0
CC1=CC(C)(C)Nc2cc(C(C)(C)C)c(O)cc21,94.8,0
SMILES,mHTT-CaM PPI inh,Pf apPOL inh
COc1ccc(CCNC(=O)COc2ccccc2OC)cc1OC,0,0
Cc1ccc(C2CC(c3ccc(Cl)cc3)n3nnnc3N2)cc1 (configuration not stated),54.0,0
COc1ccc(NC2=C(C)C(=O)CC2)cc1,0,0
Cc1ccc(NC(=O)Nc2ccc3c(c2)N(S(C)(=O)=O)CC3)c(C)c1,0,0
O=[N+]([O-])c1ccc2c(c1)OC1(CCCC1)O2,0,0
CC(=O)N1CCc2sc(S(=O)(=O)N3CCN(c4ccccc4Cl)CC3)cc2C1,80.7,0
Oc1ccc(O)c(C2=NN3C(C2)c2ccccc2OC3c2cccs2)c1 (configuration not stated),67,0
CC(Nc1cc(N2CCN(C(=O)c3ccco3)CC2)ccc1[N+](=O)[O-])c1ccccc1 (configuration not stated),56,0
Cc1ccn2c(NC(=O)CC(C)C)c(-c3ccccc3C)nc2c1,0,0
CC(C)(C)C1CC=C2C(C#N)=C(N)C(C#N)(C#N)C(c3c[nH]c4ccccc34)C2C1 (configuration not stated),98,0
CCCCNC(=O)OCCSC(=S)NC(C)(C)C,0,-
Cc1ccc(NC(=O)CC2SC(=N)NC2=O)c(Br)c1 (configuration not stated),0,0
CC(C)NC(=O)CSc1nc2[nH]c(=O)cc(O)c2s1,0,-
O=C(NCc1ccncc1)C1CC(=O)N(c2ccc3c(c2)CCN3C(=O)C2CC2)C1 (configuration not stated),0,0
